Results on 27 compounds are retold here after PubChem BioAssay (Tox21).

The structures appear in SMILES notation. Where “and” joins values, the source holds several entries; their conditions need not be identical. Equal entries are not always repeated. A structure can be active in one record and inactive in another. Calls of active or inactive are those of the source. Unless noted, calls come from the whole dose curve; as a rule, active = well fitted curve in the direction sought with a large enough effect in the repeat runs; inconclusive = weak or mixed curves; inactive = no such curve, though single readings can be large; an effect the other way counts as inactive or inconclusive.

The nature of assay [1]: qHTS assay to identify small molecule antagonists of the thyroid receptor (TR) signaling pathway - cell viability counter screen (AID 743064). Note: nearly all actives have a fitted effect of over 50% in size. In short, it runs like this:
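Rat GH3 pituitary tumor cells stably expressing two TR response elements driving luciferase were plated, rested 4 h, then dosed with library compounds and T3 (1 nM final). After 23.5 h at 37 °C, CellTiter-Fluor was added for 30 min and fluorescence recorded.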
On the technique in general: In qHTS, concentration-response curves come from the screen itself.

The nature of assay [2]: qHTS assay to identify small molecule antagonists of the thyroid receptor (TR) signaling pathway (AID 743065). Note: nearly all actives have a fitted effect of over 55% in size. In short, it runs like this:
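Antagonism measured as loss of luciferase signal in GH3 cells stably carrying a TRE-luciferase reporter, co-treated with compound and T3 (1 nM final) for 23.5 h at 37 C. Viability was read in the same well by CellTiter-Fluor.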

Assay [3] deals with thyroid hormone receptor (rat, GH3 cells). The experiment in a line: qHTS assay to identify small molecule agonists of the thyroid receptor (TR) signaling pathway (AID 743066; calls by dose curve).
The nature of assay [4]: qHTS assay to identify small molecule antagonists of the estrogen receptor alpha (ER-alpha) signaling pathway - cell viability counter screen (AID 743074; calls by dose curve;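 note: HEK293 cells carrying ER-alpha-UAS-bla reporter stimulated with 17beta-estradiol; nearly all actives have a fitted effect of over 45% in size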).
The nature of assay [5]: qHTS assay to identify small molecule antagonists of the estrogen receptor alpha (ER-alpha) signaling pathway using the BG1 cell line - cell viability counter screen (AID 743081).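 Note: compound given together with 17beta-estradiol as the ER stimulus; nearly all actives have a fitted effect of over 45% in size.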
In a further assay the target is Aromatase (Homo sapiens) (UniProt P11511). The experiment in a line: qHTS assay to identify aromatase inhibitors (AID 743083). Note: nearly all actives have a fitted effect of over 55% in size.
Aromatase (Homo sapiens), sequence (P11511 whole entry, looked up): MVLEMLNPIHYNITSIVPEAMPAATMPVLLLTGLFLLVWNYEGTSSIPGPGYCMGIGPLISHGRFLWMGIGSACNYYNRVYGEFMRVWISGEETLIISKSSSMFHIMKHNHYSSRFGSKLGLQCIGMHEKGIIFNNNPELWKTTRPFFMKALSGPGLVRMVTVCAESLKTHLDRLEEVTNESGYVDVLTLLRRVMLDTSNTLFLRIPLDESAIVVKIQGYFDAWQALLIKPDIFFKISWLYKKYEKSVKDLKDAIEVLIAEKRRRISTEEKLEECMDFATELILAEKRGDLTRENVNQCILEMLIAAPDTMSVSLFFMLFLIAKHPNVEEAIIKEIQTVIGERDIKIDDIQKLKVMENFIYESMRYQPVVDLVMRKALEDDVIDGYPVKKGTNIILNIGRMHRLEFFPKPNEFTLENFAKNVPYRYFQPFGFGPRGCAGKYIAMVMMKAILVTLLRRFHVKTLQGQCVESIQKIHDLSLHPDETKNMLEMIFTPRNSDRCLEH
The target of assay [6] is Estrogen receptor (Homo sapiens) (UniProt P03372). Nature of the assay: qHTS assay to identify small molecule antagonists of the estrogen receptor alpha (ER-alpha) signaling pathway (AID 743069; active = well fitted curve in the direction sought with a large enough effect in the signal ratio in the repeat runs, not every such curve was filed as active; inconclusive = weak or mixed curves, or effect the other way; inactive = no such curve, though single readings can be large or run the other way; the % refers to the signal ratio). The essentials:
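Antagonist mode: compounds in DMSO were co-added with 17beta-estradiol to ER-alpha-bla HEK293 cells (2% charcoal-stripped serum) and left 18 h at 37C. Reporter inhibition was measured as FRET fluorescence after 2 h LiveBLAzer substrate at room temperature.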

Assay [7] shares this target. The experiment in a line: qHTS assay to identify small molecule agonists of the estrogen receptor alpha (ER-alpha) signaling pathway (AID 743075; calls by dose curve;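 note: HEK293 GripTite cells with ER-alpha and UAS-driven beta-lactamase reporter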).
Assay [8] shares this target. Nature of the assay: qHTS assay to identify small molecule agonists of the estrogen receptor alpha (ER-alpha) signaling pathway using the BG1 cell line (AID 743079). Note: nearly all actives have a fitted effect of over 20% in size.
The nature of assay [9]: qHTS assay to identify small molecule antagonists of the estrogen receptor alpha (ER-alpha) signaling pathway using the BG1 cell line (AID 743080; calls by dose curve;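 note: BG1 cells stimulated with 17beta-estradiol alongside compound; nearly all actives have a fitted effect of over 25% in size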). The conditions noted are these: BG1Luc4E2 ERE-luciferase antagonist mode, luminescence; activity change, negative = inhibition: at 70.3 µM (top of the series) unless noted. In short, it runs like this:
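Endogenous full-length ER-alpha in BG1-Luc-4E2 cells drives a stably integrated 4×ERE luciferase gene; compounds were tested against 17beta-estradiol over 21.5 h, with luminescence and multiplexed viability fluorescence recorded.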
% is set by controls: 0 for no effect and ±100 for the full control effect; potency is the fitted concentration of half-maximal effect.

Estrogen receptor (Homo sapiens), sequence (P03372 whole entry, looked up): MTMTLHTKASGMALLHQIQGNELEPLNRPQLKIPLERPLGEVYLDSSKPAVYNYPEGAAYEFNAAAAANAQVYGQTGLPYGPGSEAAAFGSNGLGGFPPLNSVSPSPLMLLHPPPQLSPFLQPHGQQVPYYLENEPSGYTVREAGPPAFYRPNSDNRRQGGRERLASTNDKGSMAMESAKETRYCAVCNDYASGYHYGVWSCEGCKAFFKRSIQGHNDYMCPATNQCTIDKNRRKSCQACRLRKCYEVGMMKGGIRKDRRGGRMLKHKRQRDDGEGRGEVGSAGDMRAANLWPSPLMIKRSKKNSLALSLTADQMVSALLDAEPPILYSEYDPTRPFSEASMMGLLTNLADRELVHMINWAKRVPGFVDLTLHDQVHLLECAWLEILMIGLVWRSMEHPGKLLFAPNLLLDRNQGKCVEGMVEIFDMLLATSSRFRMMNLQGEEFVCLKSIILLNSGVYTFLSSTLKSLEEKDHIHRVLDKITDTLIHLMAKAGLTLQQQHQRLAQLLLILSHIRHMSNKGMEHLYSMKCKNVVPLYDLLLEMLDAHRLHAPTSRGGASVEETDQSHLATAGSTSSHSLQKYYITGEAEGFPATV

`O=[N+]([O-])c1ccccc1O`: the Potency entry (in assay [1]; in [2]; in [3]; in assay [4]; in assay [5]; with Aromatase (Homo sapiens)) was “inactive” each time.

With `Cc1cc(Cl)ccc1OCC(=O)O`, the Potency entry in assay [1], in [2], in assay [3], in [6], in [4] and in [7] was “inactive” throughout. For the same compound, the Potency result (in assay [8]; in [9]; in [5]; with Aromatase (Homo sapiens)) was “inactive” in each case.

For the compound `Cc1cc(-c2ccc(N)c(C)c2)ccc1N`, the Potency entry in assay [1], in [2], in assay [3], in [6], in assay [4] and in assay [8] was “inactive” in each case. Further, the Potency result (in assay [5]; with Aromatase (Homo sapiens)) was “inactive” throughout. For the same compound, in assay [7], the Potency was 19.2 nM [inconclusive] (active) and 48.8 µM [inconclusive] (active) and 61.7 µM [inconclusive] (active).

Consider `COP(=O)(OC)C(O)C(Cl)(Cl)Cl` (stereo not given), for which the Potency result (in assay [1]; in [2]; in [3]; in assay [4]; in assay [5]; with Aromatase (Homo sapiens)) was “inactive” each time.

On to `Cc1cc(Cl)ccc1N`, for which the Potency entry (in [1]; in assay [2]; in [3]; in [4]; in assay [5]; in the assay with Aromatase (Homo sapiens)) was “inactive” throughout.

Consider `CCCCCCCCCCCCCC[P+](CCCCCC)(CCCCCC)CCCCCC`, for which the Potency in [1] is 6.14 µM (active) and 5.49 µM (active) and 3.06 µM (active); in [2], 3.87 µM (active) and 4.36 µM (active) and 2.43 µM (active); in assay [6], 982 nM [inconclusive] (active) and 985 nM [inconclusive] (active) and 775 nM [inconclusive] (active); in assay [4], 13.9 µM (active) and 11.1 µM (active); in [9] it was 4.88 µM (active) and 3.89 µM (active) and 3.43 µM (active); in [5], 19.4 µM (active) and 13.8 µM (active). The Potency in the assay with Aromatase (Homo sapiens) was 6.14 µM (active) and 3.89 µM (active) and 1.09 µM (active). Further, the Potency result in assay [3] is “inactive”.

Turning to `Nc1ccc(Cl)cc1`, the Potency result in [1], in [2], in assay [3], in assay [4], in assay [7] and in [8] was “inactive” throughout. The Potency result (in assay [9]; in [5]; with Aromatase (Homo sapiens)) was “inactive” each time. In addition, the Potency in assay [6] was 9.95 µM [inconclusive] (active).

On to `Nc1ccc(-c2ccc(N)cc2)cc1`, for which the Potency entry in assay [1], in [2], in assay [3], in assay [6], in assay [4] and in [7] was “inactive” each time. Also, the Potency entry in assay [8] and in assay [5] was “inactive” in each case. Further, the Potency entry with Aromatase (Homo sapiens) was “inactive and 1.92 µM (active)”.

Take `CCOP(=S)(OCC)Oc1ccc2c(C)c(Cl)c(=O)oc2c1`: the Potency result (in [1]; in assay [2]; in [3]; in assay [4]; in assay [5]; with Aromatase (Homo sapiens)) was “inactive” each time.

Consider `CC(=O)[O][Hg][c]1ccccc1`, for which the Potency in assay [1] is 596 nM (active) and 241 nM (active) and 386 nM (active); in [2], 422 nM (active) and 215 nM (active) and 217 nM (active); in [6], 6.16 µM [inconclusive] (active); in assay [4], 5.35 µM (active) and 2.43 µM (active) and 5.49 µM (active); in assay [7], 26.8 µM [inconclusive] (active) and 34.4 µM [inconclusive] (active) and 1.1 µM [fluorescent] (active); in [5], 2.98 µM (active) and 3.04 µM (active) and 4.33 µM (active). The Potency in the assay with Aromatase (Homo sapiens) was 3.35 µM (active) and 1.36 µM (active) and 686 nM (active). Also, the Potency entry in [3] was “inactive”.

`CCCC[n+]1ccccc1`: the Potency result (in assay [1]; in [2]; in assay [3]; in assay [4]; in assay [5]; with Aromatase (Homo sapiens)) was “inactive” in each case.

Turning to `CCCCCC[n+]1ccccc1`, the Potency result (in [1]; in assay [2]; in assay [3]; in [4]; in assay [5]; with Aromatase (Homo sapiens)) was “inactive” each time.

Regarding `CC[N+]1(C)CCCC1`, the Potency entry (in assay [1]; in assay [2]; in assay [3]; in assay [4]; in assay [5]; with Aromatase (Homo sapiens)) was “inactive” throughout.

Consider `CCCCCCCCCCCCn1cc[n+](C)c1`, for which the Potency in assay [1] is 4.4 µM (active) [middle of 6 runs].

Take `CC(Cl)(Cl)C(=O)O`: the Potency result in [1], in [2], in assay [3], in assay [6], in assay [4] and in assay [7] was “inactive” each time. Moreover, the Potency entry (in assay [8]; in assay [9]; in [5]; with Aromatase (Homo sapiens)) was “inactive” each time.

`COP(=O)(OC)OC=C(Cl)Cl`: the Potency entry in assay [1], in assay [2], in assay [3], in assay [4], in [7] and in [8] was “inactive” throughout. The Potency result (in assay [9]; in [5]; with Aromatase (Homo sapiens)) was “inactive” throughout. Besides, in assay [6], the Potency was 10.7 µM [inhibitor] (active) and inactive.

Turning to `CCCCn1cc[n+](C)c1C`, the Potency entry (in [1]; in assay [2]; in assay [3]; in assay [4]; in assay [5]; with Aromatase (Homo sapiens)) was “inactive” in each case.

Take `OCCOc1ccccc1`: the Potency entry in assay [1], in [2], in [3], in assay [6], in [4] and in assay [7] was “inactive” throughout. Besides, the Potency result (in [8]; in [9]; in assay [5]; with Aromatase (Homo sapiens)) was “inactive” in each case.

As for `COc1ccccc1N`, the Potency entry (in assay [1]; in assay [2]; in assay [3]; in assay [4]; in assay [5]; with Aromatase (Homo sapiens)) was “inactive” each time.

For `O=C(O)C(Cl)Cl`, the Potency result in [1], in [2], in assay [6], in assay [4], in [7] and in assay [8] was “inactive” throughout. The Potency result (in assay [9]; in assay [5]; with Aromatase (Homo sapiens)) was “inactive” throughout. For the same compound, in [3], the Potency entry is “inactive and 61.1 µM (active)”.

In the case of `O=C(O)CCl`, the Potency result (in assay [1]; in assay [2]; in [3]; in assay [4]; in assay [5]; in the assay with Aromatase (Homo sapiens)) was “inactive” each time.

Take `CCCC[N+]1(C)CCCC1`: the Potency result (in assay [1]; in [2]; in assay [3]; in assay [4]; in [5]; with Aromatase (Homo sapiens)) was “inactive” each time.

As to `C[C@]12CCC(=O)C=C1CC[C@@H]1[C@@H]2CC[C@]2(C)C(=O)CC[C@@H]12`, the Potency result (in [1]; in assay [3]; in assay [4]; in assay [9]; in [5]; in the assay with Aromatase (Homo sapiens)) was “inactive” in each case. For the same compound, the Potency was 60.1 µM (active) in [2]; 27.1 µM [activator] (active) and inactive in assay [7]; 1.5 µM (active) and 4.25 µM (active) and 4.33 µM (active) in assay [8].

For the compound `C1CCC(NC2CCCCC2)CC1`, the Potency entry in [1], in [2], in [3], in assay [6], in assay [4] and in assay [7] was “inactive” throughout. In addition, the Potency entry (in assay [8]; in [9]; in [5]; with Aromatase (Homo sapiens)) was “inactive” each time.

As to `CCCCn1cc[n+](C)c1`, the Potency result (in [1]; in assay [2]; in assay [3]; in assay [4]; in [5]; with Aromatase (Homo sapiens)) was “inactive” in each case.

`O=C(O)c1nc(Cl)ccc1Cl`: the Potency entry in [1], in assay [2], in assay [3], in assay [6], in assay [4] and in assay [7] was “inactive” in each case. Also, the Potency result (in assay [8]; in assay [9]; in assay [5]; with Aromatase (Homo sapiens)) was “inactive” throughout.

With `Nc1ccc(-c2ccc(N)c(Cl)c2)cc1Cl`, the Potency in assay [1] was 30.8 µM (active) and 18 µM (active) and 30.6 µM (active); in assay [2], 27.4 µM (active) and 10.1 µM (active) and 17.2 µM (active); in assay [6], 27.7 µM [inhibitor] (active); in assay [4], “inactive and 17.4 µM (active)”; in [7], 24.7 µM [inconclusive] (active) and 20.4 µM [inconclusive] (active) and 54.9 µM [inconclusive] (active); in assay [8], 9.04 µM (active) and 6.86 µM (active). In [9], the Potency was 64 µM (active). In addition, the Potency result in [3] and in assay [5] was “inactive” throughout.
